Data from PMC4336329 (PLoS ONE, 2015).
Hit rate of the full screen: of about 310,000 compounds, about 2,200 (0.71%) showed an effect of 50% or more. Effects have a minus sign here. The entries come from a sample that favours strong results as a whole.

These compounds were tested against human ether-à-go-go-related gene (hERG) potassium channel (human, UniProt Q12809) (assay: primary screen, population patch clamp on CHO cells stably expressing hERG; higher = less effect of the substance).
Chain of human ether-à-go-go-related gene (hERG) potassium channel (Q12809 whole entry, looked up): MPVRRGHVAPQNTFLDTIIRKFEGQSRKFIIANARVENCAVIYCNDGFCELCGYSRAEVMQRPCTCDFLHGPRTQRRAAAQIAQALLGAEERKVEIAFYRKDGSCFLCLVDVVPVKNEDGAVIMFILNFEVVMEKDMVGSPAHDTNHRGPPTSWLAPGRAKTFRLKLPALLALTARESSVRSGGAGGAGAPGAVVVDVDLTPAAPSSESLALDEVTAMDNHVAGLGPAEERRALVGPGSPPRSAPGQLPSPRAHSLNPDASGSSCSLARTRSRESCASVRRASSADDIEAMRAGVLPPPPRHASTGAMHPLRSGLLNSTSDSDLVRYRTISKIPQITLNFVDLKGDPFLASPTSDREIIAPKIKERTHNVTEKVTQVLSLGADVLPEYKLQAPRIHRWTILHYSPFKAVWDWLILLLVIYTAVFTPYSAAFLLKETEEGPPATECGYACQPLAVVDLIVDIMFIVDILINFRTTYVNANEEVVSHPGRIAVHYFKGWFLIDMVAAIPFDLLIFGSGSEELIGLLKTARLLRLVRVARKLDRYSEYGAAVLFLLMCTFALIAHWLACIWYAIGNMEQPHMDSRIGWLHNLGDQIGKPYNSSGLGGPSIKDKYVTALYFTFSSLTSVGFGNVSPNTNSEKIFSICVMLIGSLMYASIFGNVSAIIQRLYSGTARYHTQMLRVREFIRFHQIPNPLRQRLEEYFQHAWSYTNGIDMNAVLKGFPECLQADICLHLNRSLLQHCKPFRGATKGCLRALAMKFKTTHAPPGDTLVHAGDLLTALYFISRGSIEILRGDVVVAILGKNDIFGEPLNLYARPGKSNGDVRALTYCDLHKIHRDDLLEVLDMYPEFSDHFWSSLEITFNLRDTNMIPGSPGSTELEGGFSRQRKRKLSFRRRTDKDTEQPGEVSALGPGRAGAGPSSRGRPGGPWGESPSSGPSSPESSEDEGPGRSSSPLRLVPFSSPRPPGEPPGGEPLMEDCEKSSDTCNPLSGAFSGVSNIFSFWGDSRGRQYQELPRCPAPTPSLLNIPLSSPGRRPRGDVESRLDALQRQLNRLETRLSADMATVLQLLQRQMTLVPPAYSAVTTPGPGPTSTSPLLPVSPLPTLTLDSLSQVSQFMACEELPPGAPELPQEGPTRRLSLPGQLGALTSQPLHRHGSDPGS

Row | Compound | hERG current change (%, negative = inhibition) at 1uM
1 | O=C(Nc1ccc(NC(=O)c2cccs2)cc1)c1cccnc1 | 13.4%
2 | CCCOc1ccc(N2CC(C(=O)NC3=NCCS3)CC2=O)cc1 (centres unmarked) | -26%
3 | COC(=O)Nc1c(C(=O)OC)cc(OC)c(OC)c1OC | 6.05%
4 | COc1ccc(NC(=O)COc2ccc(C)cc2)c([N+](=O)[O-])c1 | 8.91%
5 | Cc1ccc(S(=O)(=O)NCC2CCC(C(=O)N3CCN(C)CC3)CC2)cc1 (centres unmarked) | 22.1%
6 | Cc1nc2sccn2c(=O)c1S(=O)(=O)NCCc1ccccc1 | -10.2%
7 | O=C1CC2(CCN(C(=O)COc3ccc(Cl)cc3)CC2)Oc2ccccc21 | -70.4%
8 | O=C(c1ccc(-c2cccc(C(F)(F)F)c2)o1)N1CCCCCCC1 | 5.25%
9 | N#Cc1ccccc1OCC(=O)N1N=C(c2cccs2)CC1c1ccco1 (centres unmarked) | -1.57%
10 | COCCNC(=O)c1c[nH]n2c(=O)cc(C3CCN(C(=O)OC(C)(C)C)CC3)nc12 | 9.37%
11 | OCCC1CN(Cc2cccc(-n3cccn3)c2)CCN1Cc1ccccc1 (centres unmarked) | -13.4%
12 | Cc1ccc(NC(=O)/C(=C/c2cccs2)NC(=O)c2ccco2)cc1 | 17%
13 | COc1ccc(-c2cc(C(F)(F)F)n3nc(C(=O)N4CCCCC4)cc3n2)cc1 | 4.13%
14 | N#Cc1cc([N+](=O)[O-])ccc1N1CCCC1 | -12.3%
15 | O=S(=O)(c1cccc(Br)c1)N1CCN(c2ccnc3cc(Cl)ccc23)CC1 | 10.2%
16 | Cn1c(CCN2CCCC2)nc2cc(NS(=O)(=O)c3ccc(Cl)cc3)ccc21 | -62%
17 | COc1cc(C(CCN2CCN(c3ccccc3)CC2)c2c(OC)cc(OC)c3c(C)cc(=O)oc23)cc(OC)c1OC (centres unmarked) | 9.23%
18 | COc1ccc(CNc2nc3ccccc3n2CCN2CCOCC2)cc1 | -46.5%
19 | Cc1ccc(NC(=O)NC2CCCCCCC2)cc1C | 11.5%
20 | COc1ccc(CCNC(=O)c2cc3c(=O)n4ccccc4nc3n(C3CCCCC3)c2=N)cc1 | -67.6%
21 | Cc1ccc(C(=O)N/C(=C\c2cccs2)C(=O)NCCCn2ccnc2)cc1 | -66%
22 | Cc1nc2cc(NC(=O)NCc3ccccc3)ccc2o1 | 16.2%
23 | COc1ccc(C2c3ccc(O)cc3Oc3ncn(Cc4ccccc4)c(=N)c32)cc1OC (centres unmarked) | -0.742%
24 | CC(C)=CCCC(C)CN1CCC(n2nccc2NC(=O)c2ccccc2)CC1 (centres unmarked) | -52.2%

Row | Compound | hERG current change (%, negative = inhibition) at 1uM
25 | CCOC(=O)c1ccc(NC(=O)CNC(=O)c2ccccc2)cc1 | 7.06%
26 | COc1ccccc1Nc1nc(N)nc(CN2CCC(C)CC2)n1 | -37.3%
27 | CCn1cc(CNC(=O)c2ccc3nc(Cc4ccccc4F)oc3c2)cn1 | 11.3%
28 | Cc1cc(C)c(CN2CCC(n3nccc3NC(=O)c3ccccc3Cl)CC2)cc1C | 1.2%
29 | CCCCCn1c(SCCN2CCOCC2)nc2c1c(=O)[nH]c(=O)n2C | -40.7%
30 | CCNc1nc(N)nc(Oc2ccc(OCCOc3ccccc3)nn2)n1 | 8.36%
31 | CC(C)CCNC(=O)C12CN(Cc3ccccc3)CC1C(c1cccc([N+](=O)[O-])c1)=NO2 (centres unmarked) | 9.69%
32 | COc1ccc(S(=O)(=O)N2CCN(C)CC2)c2ccccc12 | 9.59%
33 | CCOC(=O)C1(CC2CC2)CCN(Cc2cn(C)c3ccccc23)CC1 | 12.2%
34 | O=C(NCCN1CCN(C(=O)c2ccc(F)cc2)CC1)C(=O)NCc1ccccc1 | -75.1%
35 | N=c1c(S(=O)(=O)c2ccc(Br)cc2)cc2c(=O)n3ccccc3nc2n1C1CCCC1 | 14.3%
36 | COc1cc(C(=O)N(C)CC2CCN(CCc3cccc(C(F)(F)F)c3)CC2)ccc1C | -63.8%
37 | COC(=O)c1ccc(NC(=O)CN2CCN(S(=O)(=O)c3cc(Cl)ccc3OC)CC2)cc1 | 10.2%
38 | CCOC(=O)Cn1ncc2c3ccccc3n(CC(=O)OCC)c2c1=O | 13.4%
39 | Cc1[nH]nc2ncc(C(=O)c3cc(Cl)cc(Cl)c3O)cc12 | 10.1%
40 | CC(=O)Nc1ccc(CN2CCC(n3nccc3NC(=O)CCc3ccccc3)CC2)cc1 | 11.7%
41 | CCc1ccc(CN2CCC(n3nccc3NC(=O)c3ccc4c(c3)OCO4)CC2)cc1 | -58.4%
42 | Cc1cccc(NC(=O)CN2CCOCC2)c1C | 12.2%
43 | COC(CNC(=O)c1ccc2c(c1)ncn2-c1ccc(F)c(F)c1)OC | -5.49%
44 | COc1ccc(/C=C2/C(=O)NC(=O)N(c3ccc(C)c(C)c3)C2=O)cc1CN1C(=O)c2ccccc2C1=O | -3.04%
45 | COC(=O)c1ccc(Cn2cnc3c(cnn3-c3ccc(C)c(C)c3)c2=O)o1 | 7.86%
46 | O=C(NCC(=O)N1CCN(c2ccccc2)CC1)c1ccc(Br)o1 | -7.83%
47 | C=CCN(CC=C)CCOc1ccc(C)cc1[N+](=O)[O-].O=C(O)C(=O)O | -62.5%
48 | OCC1(Cc2ccc(Cl)cc2)CCN(CCCc2ccccc2)CC1 | -83.6%

Row | Compound | hERG current change (%, negative = inhibition) at 1uM
49 | COCCC(=O)N1CCC(Oc2ccc(C(=O)N3C[C@@H]4CCC[C@H]3C4)cc2)CC1 | 5.49%
50 | O=C(NC(=S)Nc1ncc(Br)cc1Br)c1cncc(Br)c1 | 4.04%
51 | COc1ccc2c(c1)CC1(CN2C)C(=O)NC(=O)N(CCc2ccccc2)C1=O (centres unmarked) | -6.39%
52 | CCOC(=O)N1CCN(CC(=O)Nc2ccc(C)cc2)CC1 | 6.17%
53 | Cc1ccc(CSCc2ccc(C(=O)NCCCN3CCOCC3)o2)cc1 | -21.2%
54 | Cc1ccc(C(=O)c2cc(Br)ccc2N)cc1 | 12.5%
55 | Cc1ccc(/C(O)=C2\C(=O)C(=O)N(CCN(C)C)C2c2ccccc2F)cc1 (centres unmarked) | -6.65%
56 | O=C1CC2(CCN(C(=O)C3CC(=O)N(c4ccccc4)C3)CC2)Oc2ccccc21 (centres unmarked) | -51.5%
57 | COC(=O)c1cc(S(=O)(=O)Nc2ccc(C)c(F)c2)c[nH]1 | -3.6%
58 | O=C(O)COc1ccc(C(NC(=O)c2c(F)cccc2F)NC(=O)c2c(F)cccc2F)cc1 | 16.9%
59 | COc1ccc(/C=C(/NC(=O)c2ccccc2)C(=O)N2CCCCC2)cc1 | 6.93%
60 | CCOc1cc(C#N)ccc1OCC(=O)N1CCN(C(=O)c2cccs2)CC1 | -16.1%
61 | Cc1ccc(NC(=O)NC2CC(=O)N(c3ccc4c(c3)OCCO4)C2)cc1 (centres unmarked) | 11.3%
62 | O=C(/C=C/c1ccccc1)N(c1ccccn1)C1CCCCC1 | 3.14%
63 | C=CCn1c(SCC(=O)Nc2ccc(C(=O)OCC)cc2)nnc1-c1cccs1 | 12.3%
64 | CC(C)(CO)CN1CCC(n2nccc2NC(=O)C2CCCC2)CC1 | 10.2%
65 | COc1ccc2c(c1)c(C(=O)C(C)N1CCCCC1)c(C)n2C (centres unmarked) | 16.9%
66 | Cc1ccccc1OCC(O)CN1CCN(CC(O)COc2ccccc2C)CC1 (centres unmarked) | -50.4%
67 | COc1ccc2nc3ccccc3nc2c1NC(=O)c1ccccc1Cl | -1.38%
68 | OCCC1CN(Cc2cccn2-c2ncccn2)CCN1CCc1ccccc1 (centres unmarked) | -44.6%
69 | COc1ccc(NC(=O)N2CCN(c3ccc([N+](=O)[O-])cc3)CC2)cc1OC | -63.2%
70 | COc1cccc(NC(=O)Nc2cccc(C(=O)O)c2)c1 | 16.4%
71 | O=C(/C=C/c1ccc(Cl)cc1)N1CCN(c2ccc([N+](=O)[O-])c(N3CCOCC3)c2)CC1 | -11.1%
72 | OCC1(CCOc2ccccc2)CCN(Cc2cc(Cl)ccc2O)CC1 | -0.875%

Row | Compound | hERG current change (%, negative = inhibition) at 1uM
73 | COc1cccc(N2CCN(Cc3nc(N)nc(Nc4ccccc4OC)n3)CC2)c1 | 10.2%
74 | O=C(NCCCn1ccnc1)/C(=C\c1ccco1)NC(=O)c1ccco1 | -10.8%
75 | Cc1cc(N(C)C)c(C#N)c(=O)[nH]1 | 12.4%
76 | c1ccc(CCC2CCCCN2Cc2cn[nH]c2-c2cc3ccccc3o2)nc1 (centres unmarked) | -67%
77 | COc1ccc(N2CCC(CNC(=S)Nc3cccc(OC)c3)C2)cc1 (centres unmarked) | 8.46%
78 | CCn1cc(-c2nnnn2-c2ccc(Cl)cc2)c(=O)c2ccccc21 | -16.3%
79 | C=CCNc1nc(N2CCCC2)nc2ccccc12 | -66%
80 | O=C(CCC(=O)OCc1cccc([N+](=O)[O-])c1)Nc1ccccc1Cl | 2.86%
81 | CN(C(=O)c1ccc(S(=O)(=O)N2CCCCC2)cc1)C1CCS(=O)(=O)C1 (centres unmarked) | -3.22%
82 | CCOc1ccc(CCNC(=O)c2cc3sccc3n2CC)cc1OCC | 14.1%
83 | CCN(CC)CCCNC(=O)c1cn(CC)c2ccc(S(=O)(=O)N(C)C3CCCCC3)cc2c1=O | -5.96%
84 | O=C(OCc1ccc(F)cc1)c1cc(S(=O)(=O)N2CCCCC2)ccc1N1CCOCC1 | 4.59%
85 | COc1ccc(OCCNC(=O)/C=C/c2ccc([N+](=O)[O-])cc2)cc1 | -59.9%
86 | O=C(O)CCCCCCCCCCCc1ccccc1 | 12.7%
87 | CCCN(CC1CC1)C(=O)CSc1nnc(-c2cc(-c3cccs3)nc3ccccc23)o1 | 6.71%
88 | COc1ccc2c(ccc[n+]2CC(=O)c2ccc(C)cc2)c1.[Br-] | 8.14%
89 | CCN(CC)CCCN(C(C)=O)c1nc(-c2cc(OC)ccc2OC)cs1.Cl | -51%
90 | O=C(CCCN1CCC(NC(=O)c2ccccc2)CC1)c1ccc(Cl)cc1 | -59.5%
91 | O=C(CN1C(=O)c2cccc3cccc(c23)C1=O)NCCCO | 9.32%
92 | O=C(NNC(=O)c1ccccc1[N+](=O)[O-])c1csc(N2CCOCC2)n1 | 0.109%
93 | Cc1ccc(-c2csc(N(CCCN(C)C)C(=O)c3ccco3)n2)cc1.Cl | -36.6%
94 | COc1ccc(/C=N\NC(=O)c2ccccc2F)cc1COc1ccc(F)cc1 | 16.6%
95 | COc1ccc(-n2ccnc2CN2CCCC(CO)(Cc3cccc(OC)c3)C2)cc1 (centres unmarked) | 0.509%
